# PubChem BioAssay (EPA / NIEHS)
# “And” between values parts separate entries of the source, which are not always exact repeats. Equal entries are not always repeated. Records with an inconclusive call do not appear. The source made the active and inactive calls. How the source made its calls: active means hit-call score of the fitted dose curve at least 0.9, where 1 is the maximum; inconclusive means response in the unintended direction; inactive means score below 0.9.
# Target: human Peripheral-type Benzodiazepine Receptor (PBR), TSPO (gene 706) (UniProt P30536)
# Sequence (P30536 whole entry, looked up): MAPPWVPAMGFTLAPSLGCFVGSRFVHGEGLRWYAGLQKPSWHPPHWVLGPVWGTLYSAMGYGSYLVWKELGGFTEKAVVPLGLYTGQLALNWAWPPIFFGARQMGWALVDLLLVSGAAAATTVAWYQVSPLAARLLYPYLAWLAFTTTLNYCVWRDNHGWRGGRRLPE
# Assay: NVS_MP_hPBR: NovaScreen (NVS) Membrane Protein Assay for human Peripheral-type Benzodiazepine Receptor (PBR) (AID 2283331)
# Protocol: NVS_MP_hPBR is a biochemical, single-readout assay that uses extracted gene-proteins from Human colonic cell membranes in a tissue-based cell-free assay. Measurements were taken 1 hour after chemical dosing in a 48-well plate.NVS_MP_hPBR is one of one assay component(s) measured or calculated from the NVS_MP_hPBR assay. It is designed to make measurements of radioligand binding, a form of binding reporter, as detected with scintillation counting signals by Filter-based radiodetection technology.Data from the assay component NVS_MP_hPBR was analyzed into 1 assay endpoint. This assay endpoint, NVS_MP_hPBR, was analyzed in the positive analysis fitting direction relative to DMSO as the negative control and baseline of activity. Using a type of binding reporter, loss-of-signal activity can be used to understand changes in the binding as they relate to the gene TSPO. Furthermore, this assay endpoint can be referred to as a primary readout, because the performed assay has only produced 1 assay endpoint. To generalize the intended target to other relatable targets, this assay endpoint is annotated to the transporter intended target family, where the subfamily is cholesterol transporter.
# Binding assays used specific radioligands (tritiated, iodinated) with non-radioactive competitive displacement ligands in agonist or antagonist protocols (as indicated) and various reference compounds and inhibitors to titrate specific binding to receptors and transporters. Most enzyme assays (CYPs, kinases, phosphatases, proteases, HDACs) used recombinant protein and specific substrates (fluorescence mostly, some colorimetric and radioactive) and inhibitors, followed by a biochemical separation of substrate and product. All assays for the biochemical HTS were initially run in duplicate at a single concentration (10 uM for CYP450 assays and 25 uM for all others). […] Each assay was run with positive and negative controls, and concurrent controls on every plate. The follow-up (secondary) screen tested active chemical-pairs in concentration series, as well as a few additional assays not tested in the primary screen, some selected negative inactives, and several cases re-run in the concentration series for confirmatory purposes.
SMILES,AC50,outcome
NC(=O)N1C(=O)C(C(=O)c2cc(Cl)cs2)c2cc(F)c(Cl)cc21 (stereo unspecified),0.951 µM (active),–
c1ccc2cc3c(ccc4ccccc43)cc2c1,3.45 µM (active) and 5.17 µM (active) and 12.5 µM (active),–
O=C(O)Cc1cc(I)c(Oc2cc(I)c(O)c(I)c2)c(I)c1,–,inactive
CC1=C(/C=C/C(C)=C/C=C/C(C)=C/C(=O)O)C(C)(C)CCC1,18.1 µM (active),–
CCN(CC)CCNc1ccc(CNC=O)c2sc3ccc(OC)cc3c(=O)c12,8.04 µM (active),–
Cc1oc(-c2ccccc2)nc1CCOc1ccc(C[C@H](Nc2ccccc2C(=O)c2ccccc2)C(=O)O)cc1,6.36 µM (active),–
CCCOC(=O)c1ccc(O)cc1,–,inactive
CCc1ccc(CCOc2ccc(CC3SC(=O)NC3=O)cc2)nc1 (stereo unspecified),12.1 µM (active),–
NC(=O)N(O)[C@@H]1C=C[C@H](Oc2cccc(Oc3ccc(F)cc3)c2)C1,28.5 µM (active),–
CCC(=C(c1ccc(O)cc1)c1ccc(OCCN(C)C)cc1)c1ccccc1,–,inactive
CC[C@H](c1ccc(O)cc1)[C@@H](CC)c1ccc(O)cc1,795 nM (active) [middle of 4 runs],–
